# Data as given in PubChem BioAssay (NCATS).
# Several values for one entry are separate records, joined by “and”; a condition that tells them apart may be missing. Equal values may be shown once. Records with an inconclusive call do not appear. A number with no mark means an inactive call. Activity calls are given as the source filed them. The call rests on the fitted dose curve; in most records, active means well fitted inhibition curve with a large enough effect; inconclusive means small, poorly fitted or top-dose-only effect; inactive means flat fitted curve, though single readings scatter.
# Test: Drug repurposing screens with cells derived from glioblastoma tumor samples (AID 1345199); further: nearly all actives have a fitted effect of over 40% in size
# Conditions: GBM patient neurospheres viability, ATP luminescence, 48 h
# Experimental: CD133+ cells were isolated from GBM patient biopsies and cultured as neurospheres. Neurospheres from four patients were used to screen the NCATS pharmaceutical collection (NPC) library of approved drugs and bioactive compounds. […] The neurospheres were incubated with drugs for 48 hours in 1536-well format, then assayed with an ATP content cell viability assay. […] These hits were cherry picked to confirm activity in the four original GBM lines screened plus three other slower growing GMB lines (unable to yield enough cells for a full primary screen). Variable activities of the confirmed primary hits in the different GBM patient lines were observed. The patient line 206 responded to the greatest number of compounds and line 923 responded to the least amount of active compounds.
# [1] = at 45.9 µM (top of the series), tumour line B
# [2] = at 45.9 µM (top of the series), tumour line D
# [3] = at 46.1 µM (top of the series), tumour line C
# [4] = at 46 µM (top of the series), tumour line A
# On the % scale 0 is the no-effect control and ±100 the full control effect; potency means the concentration at half of the fitted maximal effect.
smiles,measurement,setting,value
Nc1ccc(S(=O)(=O)NC(=O)c2ccccc2)cc1,"activity, negative = cell killing","at 20 µM (top of the series), tumour line C",-23.5%
same,"activity, negative = cell killing","at 21.2 µM (top of the series), tumour line B",-10.1%
same,"activity, negative = cell killing","at 21.2 µM (top of the series), tumour line D",-27.1%
same,"activity, negative = cell killing","at 21.3 µM (top of the series), tumour line A",-8.76%
CC(C)(O)c1ccccc1CC[C@@H](SCC1(CC(=O)O)CC1)c1cccc(/C=C/c2ccc3ccc(Cl)cc3n2)c1,"activity, negative = cell killing",[1],-2.34%
same,"activity, negative = cell killing",[2],-14.4%
same,"activity, negative = cell killing",[3],-19.5%
CC1(C)Oc2ccc(C#N)cc2[C@@H](N2CCCC2=O)[C@@H]1O,"activity, negative = cell killing",[1],-7.82% and 2.52%
same,"activity, negative = cell killing",[2],-4.19% and -0.466%
same,"activity, negative = cell killing",[4],-32.5% and -12.3%
same,"activity, negative = cell killing",[3],-7.78% and -4.72%
COC(=O)[C@H]1[C@H]2C[C@@H]3c4[nH]c5cc(OC)ccc5c4CCN3C[C@H]2C[C@@H](OC(=O)COc2ccc(OC)cc2)[C@@H]1OC,"activity, negative = cell killing",[1],-20.4%
same,Potency,tumour line A,11.2 µM (active)
CC(C)(C(=O)O)c1ccc(C(O)CCCN2CCC(C(O)(c3ccccc3)c3ccccc3)CC2)cc1 (stereo not drawn),"activity, negative = cell killing",[1],0.768%
same,"activity, negative = cell killing",[2],0.91%
same,"activity, negative = cell killing",[4],-18.8%
same,"activity, negative = cell killing",[3],14%
CN(C)CCOC(C)(c1ccccc1)c1ccccn1 (stereo not drawn),"activity, negative = cell killing",[1],-6.13%
same,"activity, negative = cell killing",[2],-4.11%
same,"activity, negative = cell killing",[3],-0.022%
same,Potency,tumour line A,15.8 µM (active)
CC(=O)Nc1ccc(/C=N/NC(N)=S)cc1,"activity, negative = cell killing",[1],-6.76% and -4.79%
same,"activity, negative = cell killing",[2],-13.7% and -15.9%
same,"activity, negative = cell killing",[4],-28.2%
same,"activity, negative = cell killing",[3],-27.6% and -20.2%
COc1ccc(S(=O)(=O)Nc2nnc(CC(C)C)s2)cc1,"activity, negative = cell killing",[1],-4.51% and -11.1%
same,"activity, negative = cell killing",[2],-10.6% and 2.66%
same,"activity, negative = cell killing",[4],-18%
same,"activity, negative = cell killing",[3],-23.9%
NCC(=O)CCC(=O)O,"activity, negative = cell killing",[1],-16.2%
same,"activity, negative = cell killing",[2],-11%
same,"activity, negative = cell killing",[4],-11%
same,"activity, negative = cell killing",[3],-6.71%
CC(O)COc1ccccc1 (stereo not drawn),"activity, negative = cell killing",[1],-16.3%
same,"activity, negative = cell killing",[2],2.5%
same,"activity, negative = cell killing",[4],-19.2%
same,"activity, negative = cell killing",[3],-0.412%
O=c1[nH]cnc2c1ncn2[C@@H]1O[C@H](CO)[C@@H](O)[C@H]1O,"activity, negative = cell killing",[1],9.46%
same,"activity, negative = cell killing",[2],-5.06%
same,"activity, negative = cell killing",[4],7.03%
same,"activity, negative = cell killing",[3],2.71%
CC1=C(C/C=C(\C)CCC[C@H](C)CCC[C@H](C)CCCC(C)C)C(=O)c2ccccc2C1=O,"activity, negative = cell killing",[3],-10.9%
same,Potency,tumour line A,11.2 µM (active)
